# About 3,300 (8.5%) of roughly 39,000 compounds were called active. What follows is part of a selection rich in actives, with near analogues and random picks from the rest.
# Tested on: HepG2
# Experiment: cytotoxicity call (relative viability < 0.9)
# Conditions: 10 µM
row,SMILES,cytotoxicity call
1,CC1CCN(C(=O)N2c3ccccc3Sc3ccccc32)CC1,inactive
2,C[C@@H]1CN([C@H](C)CO)C(=O)c2cccc(NC(=O)CCCCCC(=O)Nc3ccccc3N)c2O[C@H]1CN(C)CC1CCCCC1,active
3,C[C@H](CO)N1C[C@H](C)[C@H](CN(C)S(C)(=O)=O)Oc2ccc(NC(=O)Cc3ccccc3)cc2C1=O,inactive
4,C[C@H]1CN([C@@H](C)CO)C(=O)Cc2cc(NC(=O)Nc3ccc(F)cc3)ccc2O[C@@H]1CN(C)Cc1ccc(Cl)c(Cl)c1,active
5,C[C@@H]1CN([C@@H](C)CO)C(=O)c2cccc(NS(C)(=O)=O)c2O[C@H]1CN(C)C(=O)Nc1ccc2c(c1)OCO2,inactive
6,C[C@@H]1COCCS(=O)(=O)N1C,inactive
7,C[C@@H]1CN([C@@H](C)CO)C(=O)c2cccc(NS(=O)(=O)c3ccc(Cl)cc3)c2O[C@@H]1CN(C)C(=O)Nc1ccc(C(F)(F)F)cc1,active
8,C[C@@H]1CN([C@H](C)CO)C(=O)c2cc(NC(=O)NC3CCCCC3)ccc2O[C@@H](C)CCCCO[C@@H]1CN(C)S(=O)(=O)c1ccc(Cl)cc1,inactive
9,C[C@H](CO)N1C[C@H](C)[C@@H](CN(C)Cc2ccc(-c3ccccc3)cc2)Oc2ccc(NC(=O)Nc3ccc(F)cc3)cc2C1=O,inactive
10,COc1ccc(COC[C@]23Oc4ccccc4[C@H]([C@H]2CO[Si](C)(C)C(C)(C)C)N(C(=O)CC(C)=O)C(=O)N3C)cc1,inactive
11,C[C@@H]1ON(c2ccc(I)cc2)[C@H](c2ccc(OC(=O)OC(C)(C)C)cc2)[C@H]1C(=O)N1C(=O)OC[C@H]1Cc1ccccc1,inactive
12,C[C@H]1CN([C@@H](C)CO)C(=O)Cc2cc(NC(=O)c3ccncc3)ccc2O[C@@H]1CN(C)S(=O)(=O)c1ccc(F)cc1,inactive
13,C[C@@H]1CN([C@@H](C)CO)C(=O)c2cc(NC(=O)c3ccccc3)ccc2O[C@@H](C)CCCCO[C@H]1CN(C)C(=O)Nc1ccc2c(c1)OCO2,inactive
14,O=C(O)c1cccnc1,inactive
15,C[C@H](CO)N1C[C@H](C)[C@@H](CN(C)Cc2ccc(Cl)c(Cl)c2)Oc2ccc(NS(=O)(=O)c3ccc(Cl)cc3)cc2C1=O,active
16,C=CCC[C@@H](Cc1ccc(F)cc1)C(=O)OC[C@H]1CCCN1C(=O)[C@@H](CC=C)CC(=O)N(CCO)Cc1ccccc1,inactive
17,Cc1cccc(S(=O)(=O)N2C[C@@H](O)COC[C@@H]3O[C@H](CC(=O)N4CCN(C)CC4)CC[C@H]32)c1,inactive

# Reference: the antibiotic and cytotoxicity screens of Wong et al. (2023)
